According to paper PMC7862700, “An all-to-all approach to the identification of sequence-specific readers for epigenetic DNA modifications on cytosine”:

How the values were obtained:
Assay in all cases: DAPPL (digital affinity profiling via proximity ligation, sequencing); 10 mM Tris-HCl pH 7.5, 50 mM NaCl, 1 mM DTT, 4% glycerol, room temperature, 30 min; GST-TFs on glutathione beads, 16-mer random dsDNA library, 0.1% formaldehyde crosslink after washing; high values mean tight binding
FEV = target: T1, FEV (Homo sapiens, UniProt Q99581 1-238); settings: protein: recombinant; tags: N-terminal GST; dsDNA, one strand shown
T1 sequence: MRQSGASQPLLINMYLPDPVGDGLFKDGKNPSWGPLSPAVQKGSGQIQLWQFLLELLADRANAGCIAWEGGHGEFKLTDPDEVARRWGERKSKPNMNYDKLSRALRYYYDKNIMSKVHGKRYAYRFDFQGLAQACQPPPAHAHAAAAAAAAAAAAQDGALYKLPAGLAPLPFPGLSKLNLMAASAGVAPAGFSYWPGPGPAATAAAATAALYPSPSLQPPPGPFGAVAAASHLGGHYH
How it was run: (§1)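 Binding signal is each hexamer's read frequency for a factor divided by its frequency in the tag-only sample. The factors were GST-fused human transcription factors from yeast, captured on glutathione beads, DNA-barcoded and pooled with that sample. Pools were incubated with 200 nmole of a random double-stranded 16-mer DNA library in Tris/NaCl/DTT/glycerol buffer at room temperature for 30 min, then washed, crosslinked with 0.1% formaldehyde, proximity-ligated with BsaI/T4 ligase (1 h, 37 °C), PCR-amplified and sequenced on an Illumina NextSeq500.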

ETV5 = ETV5 (Homo sapiens, UniProt P41161 1-510); settings: protein: recombinant; tags: N-terminal GST; dsDNA, one strand shown
How it was run: as §1

HSF1 = HSF1 (Homo sapiens, UniProt Q00613 1-529); settings: protein: recombinant; tags: N-terminal GST; chain copies: 3; dsDNA, one strand shown
How it was run: as §1

SPIC = target: T2, SPIC (Homo sapiens, UniProt Q8N5J4 1-248); settings: protein: recombinant; tags: N-terminal GST; dsDNA, one strand shown
T2 sequence: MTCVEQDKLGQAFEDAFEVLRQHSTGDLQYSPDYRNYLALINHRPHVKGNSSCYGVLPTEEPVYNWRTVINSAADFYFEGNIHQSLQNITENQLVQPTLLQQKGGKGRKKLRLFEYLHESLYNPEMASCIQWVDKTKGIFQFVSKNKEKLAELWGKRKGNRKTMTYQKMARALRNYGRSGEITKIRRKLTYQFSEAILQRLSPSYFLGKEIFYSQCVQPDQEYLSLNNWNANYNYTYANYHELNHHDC
How it was run: as §1

ELF4 = ELF4 (Homo sapiens, UniProt Q99607 1-663); settings: protein: recombinant; tags: N-terminal GST; dsDNA, one strand shown
How it was run: as §1

ELK4 = target: T3, ELK4 (Homo sapiens, UniProt P28324-2 1-405); settings: protein: recombinant; tags: N-terminal GST; dsDNA, one strand shown
T3 sequence: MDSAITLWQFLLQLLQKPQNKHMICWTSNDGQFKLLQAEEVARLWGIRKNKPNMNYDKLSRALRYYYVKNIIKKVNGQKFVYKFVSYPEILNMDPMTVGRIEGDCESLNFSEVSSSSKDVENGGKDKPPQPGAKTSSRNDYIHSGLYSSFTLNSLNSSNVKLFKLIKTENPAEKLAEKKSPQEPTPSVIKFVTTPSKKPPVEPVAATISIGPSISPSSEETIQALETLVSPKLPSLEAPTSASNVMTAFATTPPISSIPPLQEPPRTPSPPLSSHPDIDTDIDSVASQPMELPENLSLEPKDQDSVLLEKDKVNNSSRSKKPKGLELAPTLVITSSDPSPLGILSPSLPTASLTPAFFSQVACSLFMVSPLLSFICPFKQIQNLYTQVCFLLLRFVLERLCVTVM
How it was run: as §1

ETV2 = target: T4, ETV2 (Homo sapiens, UniProt O00321 1-342); settings: protein: recombinant; tags: N-terminal GST; dsDNA, one strand shown
T4 sequence: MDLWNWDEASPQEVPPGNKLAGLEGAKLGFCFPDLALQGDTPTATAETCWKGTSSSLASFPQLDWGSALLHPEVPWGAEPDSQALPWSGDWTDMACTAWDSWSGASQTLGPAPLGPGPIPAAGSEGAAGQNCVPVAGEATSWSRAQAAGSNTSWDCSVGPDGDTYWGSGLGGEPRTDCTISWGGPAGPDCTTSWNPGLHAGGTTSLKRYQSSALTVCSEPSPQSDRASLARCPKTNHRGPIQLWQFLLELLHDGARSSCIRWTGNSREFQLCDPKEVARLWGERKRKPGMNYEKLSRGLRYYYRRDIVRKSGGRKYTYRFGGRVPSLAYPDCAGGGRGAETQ
How it was run: as §1

ELF3 = target: T5, ELF3 (Homo sapiens, UniProt P78545 1-371); settings: protein: recombinant; tags: N-terminal GST; dsDNA, one strand shown
T5 sequence: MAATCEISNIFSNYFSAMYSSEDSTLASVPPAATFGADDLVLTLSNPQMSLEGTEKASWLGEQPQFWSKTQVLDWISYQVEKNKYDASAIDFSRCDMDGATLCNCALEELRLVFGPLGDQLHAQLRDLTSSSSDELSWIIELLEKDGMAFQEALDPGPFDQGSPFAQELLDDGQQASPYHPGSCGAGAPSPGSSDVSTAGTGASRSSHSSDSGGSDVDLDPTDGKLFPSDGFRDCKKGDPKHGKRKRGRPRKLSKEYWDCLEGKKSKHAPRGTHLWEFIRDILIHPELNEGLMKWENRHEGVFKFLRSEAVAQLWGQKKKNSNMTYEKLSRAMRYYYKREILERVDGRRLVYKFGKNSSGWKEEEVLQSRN
How it was run: as §1

CRX = CRX (Homo sapiens, UniProt O43186 1-299); settings: protein: recombinant; tags: N-terminal GST; dsDNA, one strand shown
How it was run: as §1

ETV1 = ETV1 (Homo sapiens, UniProt P50549 1-477); settings: protein: recombinant; tags: N-terminal GST; dsDNA, one strand shown
How it was run: as §1

ERF = target: T6, ERF (Homo sapiens, UniProt P50548 1-548); settings: protein: recombinant; tags: N-terminal GST; dsDNA, one strand shown
T6 sequence: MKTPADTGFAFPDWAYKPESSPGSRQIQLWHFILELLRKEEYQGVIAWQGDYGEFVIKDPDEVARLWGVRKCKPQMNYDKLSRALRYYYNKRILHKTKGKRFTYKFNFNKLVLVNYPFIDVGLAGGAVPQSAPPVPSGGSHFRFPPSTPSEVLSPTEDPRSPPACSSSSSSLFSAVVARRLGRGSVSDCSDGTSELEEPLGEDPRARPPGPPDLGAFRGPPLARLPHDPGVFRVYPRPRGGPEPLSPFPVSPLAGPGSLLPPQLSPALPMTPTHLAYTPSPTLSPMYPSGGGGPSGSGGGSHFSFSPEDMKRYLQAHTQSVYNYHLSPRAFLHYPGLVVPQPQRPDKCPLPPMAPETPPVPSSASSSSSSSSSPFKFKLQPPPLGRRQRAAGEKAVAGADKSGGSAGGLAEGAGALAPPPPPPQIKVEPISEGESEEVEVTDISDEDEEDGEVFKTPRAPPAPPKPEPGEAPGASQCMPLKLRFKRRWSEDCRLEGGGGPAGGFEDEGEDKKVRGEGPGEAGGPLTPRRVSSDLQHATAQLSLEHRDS
How it was run: as §1

ETV3L = target: T7, ETV3L (Homo sapiens, UniProt Q6ZN32 1-361); settings: protein: recombinant; tags: N-terminal GST; dsDNA, one strand shown
T7 sequence: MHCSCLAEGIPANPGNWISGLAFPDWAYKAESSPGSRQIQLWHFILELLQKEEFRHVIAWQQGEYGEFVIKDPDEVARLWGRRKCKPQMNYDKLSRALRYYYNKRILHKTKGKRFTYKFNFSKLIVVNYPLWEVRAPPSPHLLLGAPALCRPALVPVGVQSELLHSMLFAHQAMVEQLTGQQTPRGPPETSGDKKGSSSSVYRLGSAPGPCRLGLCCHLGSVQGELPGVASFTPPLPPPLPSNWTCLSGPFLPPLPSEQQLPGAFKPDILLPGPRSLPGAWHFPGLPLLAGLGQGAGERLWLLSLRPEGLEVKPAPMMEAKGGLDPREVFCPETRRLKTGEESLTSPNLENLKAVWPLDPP
How it was run: as §1

ETS2 = target: T8, ETS2 (Homo sapiens, UniProt P15036 1-469); settings: protein: recombinant; tags: N-terminal GST; dsDNA, one strand shown
T8 sequence: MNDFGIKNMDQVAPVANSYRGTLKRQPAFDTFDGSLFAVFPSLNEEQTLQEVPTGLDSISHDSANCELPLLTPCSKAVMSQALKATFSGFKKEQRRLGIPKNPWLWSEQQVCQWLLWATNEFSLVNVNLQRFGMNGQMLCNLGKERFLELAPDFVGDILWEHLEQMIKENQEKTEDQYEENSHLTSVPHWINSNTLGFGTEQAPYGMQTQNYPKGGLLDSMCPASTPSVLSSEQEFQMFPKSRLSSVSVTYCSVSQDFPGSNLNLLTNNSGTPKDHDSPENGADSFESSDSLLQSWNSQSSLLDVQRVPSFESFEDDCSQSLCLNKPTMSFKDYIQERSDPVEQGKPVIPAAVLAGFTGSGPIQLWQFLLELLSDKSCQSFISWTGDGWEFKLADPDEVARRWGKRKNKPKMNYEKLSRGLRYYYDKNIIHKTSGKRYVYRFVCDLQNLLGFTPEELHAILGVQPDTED
How it was run: as §1

SPDEF = target: T9, SPDEF (Homo sapiens, UniProt O95238 1-335); settings: protein: recombinant; tags: N-terminal GST; dsDNA, one strand shown
T9 sequence: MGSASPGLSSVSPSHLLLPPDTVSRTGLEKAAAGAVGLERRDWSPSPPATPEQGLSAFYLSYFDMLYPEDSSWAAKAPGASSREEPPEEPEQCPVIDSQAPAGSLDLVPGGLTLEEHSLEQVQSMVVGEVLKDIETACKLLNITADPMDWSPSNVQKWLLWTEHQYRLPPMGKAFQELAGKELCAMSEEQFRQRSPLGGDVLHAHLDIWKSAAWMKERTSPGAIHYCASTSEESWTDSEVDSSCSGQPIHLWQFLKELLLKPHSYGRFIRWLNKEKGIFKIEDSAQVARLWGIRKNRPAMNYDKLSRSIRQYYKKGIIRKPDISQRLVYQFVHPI
How it was run: as §1

ETV7 = target: T10, ETV7 (Homo sapiens, UniProt Q9Y603 1-341); settings: protein: recombinant; tags: N-terminal GST; dsDNA, one strand shown
T10 sequence: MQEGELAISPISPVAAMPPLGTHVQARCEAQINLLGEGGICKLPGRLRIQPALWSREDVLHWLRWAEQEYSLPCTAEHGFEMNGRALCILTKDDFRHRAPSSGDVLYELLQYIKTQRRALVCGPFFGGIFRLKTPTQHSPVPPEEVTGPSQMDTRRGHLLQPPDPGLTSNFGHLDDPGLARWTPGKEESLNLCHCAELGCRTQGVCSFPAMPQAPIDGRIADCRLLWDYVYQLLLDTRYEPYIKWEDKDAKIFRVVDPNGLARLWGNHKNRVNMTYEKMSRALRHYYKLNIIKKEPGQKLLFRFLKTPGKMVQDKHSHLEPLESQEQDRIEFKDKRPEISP
How it was run: as §1

ELF5 = target: T11, ELF5 (Homo sapiens, UniProt Q9UKW6-2 1-255); settings: protein: recombinant; tags: N-terminal GST; dsDNA, one strand shown
T11 sequence: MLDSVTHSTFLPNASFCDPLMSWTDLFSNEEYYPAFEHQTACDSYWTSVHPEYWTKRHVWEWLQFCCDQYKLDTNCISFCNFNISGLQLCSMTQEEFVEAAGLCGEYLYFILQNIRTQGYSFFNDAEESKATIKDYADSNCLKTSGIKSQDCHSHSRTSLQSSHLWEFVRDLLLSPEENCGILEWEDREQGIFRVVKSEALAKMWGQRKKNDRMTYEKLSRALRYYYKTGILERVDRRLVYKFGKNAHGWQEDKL
How it was run: as §1

ETV3 = target: T12, ETV3 (Homo sapiens, UniProt P41162-2 1-143); settings: protein: recombinant; tags: N-terminal GST; dsDNA, one strand shown
T12 sequence: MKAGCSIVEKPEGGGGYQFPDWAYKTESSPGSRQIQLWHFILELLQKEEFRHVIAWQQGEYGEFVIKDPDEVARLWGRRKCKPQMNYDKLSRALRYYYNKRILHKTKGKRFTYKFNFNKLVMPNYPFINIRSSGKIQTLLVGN
How it was run: as §1

ETV6 = ETV6 (Homo sapiens, UniProt P41212 1-452); settings: protein: recombinant; tags: N-terminal GST; dsDNA, one strand shown
How it was run: as §1

Chain of ETV6 (P41212 whole entry): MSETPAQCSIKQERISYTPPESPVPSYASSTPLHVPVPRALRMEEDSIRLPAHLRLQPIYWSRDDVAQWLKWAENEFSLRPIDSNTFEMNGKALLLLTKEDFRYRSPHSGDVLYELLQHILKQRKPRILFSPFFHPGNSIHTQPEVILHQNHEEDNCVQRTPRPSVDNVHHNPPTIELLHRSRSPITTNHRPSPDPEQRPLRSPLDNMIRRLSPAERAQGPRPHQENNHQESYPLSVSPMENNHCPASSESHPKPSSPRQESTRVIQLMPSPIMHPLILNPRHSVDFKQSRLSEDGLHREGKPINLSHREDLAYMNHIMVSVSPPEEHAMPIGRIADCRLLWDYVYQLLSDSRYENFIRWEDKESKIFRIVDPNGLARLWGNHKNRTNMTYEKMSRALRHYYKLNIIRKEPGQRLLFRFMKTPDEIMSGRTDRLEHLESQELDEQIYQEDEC
Chain of ELF4 (Q99607 whole entry): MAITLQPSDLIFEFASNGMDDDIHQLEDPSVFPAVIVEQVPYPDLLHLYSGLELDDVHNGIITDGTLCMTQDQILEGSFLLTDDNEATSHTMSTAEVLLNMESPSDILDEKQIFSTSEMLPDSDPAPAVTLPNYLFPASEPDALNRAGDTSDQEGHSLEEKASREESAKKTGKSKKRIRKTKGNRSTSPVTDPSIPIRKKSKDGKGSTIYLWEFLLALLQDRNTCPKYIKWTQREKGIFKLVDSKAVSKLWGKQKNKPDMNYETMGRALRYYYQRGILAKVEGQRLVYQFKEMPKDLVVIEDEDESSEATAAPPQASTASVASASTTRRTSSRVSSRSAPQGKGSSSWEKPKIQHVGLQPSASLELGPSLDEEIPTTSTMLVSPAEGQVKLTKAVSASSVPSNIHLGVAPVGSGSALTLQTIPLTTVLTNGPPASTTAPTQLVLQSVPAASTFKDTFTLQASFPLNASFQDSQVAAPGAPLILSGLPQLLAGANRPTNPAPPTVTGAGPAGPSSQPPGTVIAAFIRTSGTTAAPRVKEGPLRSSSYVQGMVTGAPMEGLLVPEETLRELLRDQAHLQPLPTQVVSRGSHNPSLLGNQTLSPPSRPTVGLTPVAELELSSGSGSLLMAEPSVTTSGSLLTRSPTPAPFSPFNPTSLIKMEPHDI
Chain of ETV1 (P50549 whole entry): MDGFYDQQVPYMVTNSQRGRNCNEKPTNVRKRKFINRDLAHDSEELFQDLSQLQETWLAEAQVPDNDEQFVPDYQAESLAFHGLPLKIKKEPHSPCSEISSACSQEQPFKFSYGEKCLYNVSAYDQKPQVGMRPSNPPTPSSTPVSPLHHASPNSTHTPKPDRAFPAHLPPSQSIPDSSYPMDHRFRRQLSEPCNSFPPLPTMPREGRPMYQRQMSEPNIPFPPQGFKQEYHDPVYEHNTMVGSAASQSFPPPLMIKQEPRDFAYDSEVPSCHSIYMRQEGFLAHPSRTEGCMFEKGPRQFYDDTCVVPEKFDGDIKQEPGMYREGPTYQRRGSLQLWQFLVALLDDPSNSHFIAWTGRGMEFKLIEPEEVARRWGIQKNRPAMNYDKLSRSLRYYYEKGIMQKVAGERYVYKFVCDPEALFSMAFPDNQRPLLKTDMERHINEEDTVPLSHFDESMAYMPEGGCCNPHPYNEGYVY
Chain of HSF1 (Q00613 whole entry): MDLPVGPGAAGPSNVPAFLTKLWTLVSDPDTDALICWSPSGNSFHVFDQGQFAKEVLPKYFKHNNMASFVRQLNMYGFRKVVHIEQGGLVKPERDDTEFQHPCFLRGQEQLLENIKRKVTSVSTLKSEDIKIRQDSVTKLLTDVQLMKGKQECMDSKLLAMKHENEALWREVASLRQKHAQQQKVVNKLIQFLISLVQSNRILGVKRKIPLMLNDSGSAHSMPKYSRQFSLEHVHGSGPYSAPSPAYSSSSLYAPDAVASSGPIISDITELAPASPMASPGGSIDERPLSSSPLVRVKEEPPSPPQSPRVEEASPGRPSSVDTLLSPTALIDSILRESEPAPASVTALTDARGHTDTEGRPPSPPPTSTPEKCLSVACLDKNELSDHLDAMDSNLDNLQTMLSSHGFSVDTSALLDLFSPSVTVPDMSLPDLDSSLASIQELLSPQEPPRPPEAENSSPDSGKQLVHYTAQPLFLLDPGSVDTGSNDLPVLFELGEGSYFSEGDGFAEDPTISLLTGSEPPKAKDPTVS
Chain of ETV5 (P41161 whole entry): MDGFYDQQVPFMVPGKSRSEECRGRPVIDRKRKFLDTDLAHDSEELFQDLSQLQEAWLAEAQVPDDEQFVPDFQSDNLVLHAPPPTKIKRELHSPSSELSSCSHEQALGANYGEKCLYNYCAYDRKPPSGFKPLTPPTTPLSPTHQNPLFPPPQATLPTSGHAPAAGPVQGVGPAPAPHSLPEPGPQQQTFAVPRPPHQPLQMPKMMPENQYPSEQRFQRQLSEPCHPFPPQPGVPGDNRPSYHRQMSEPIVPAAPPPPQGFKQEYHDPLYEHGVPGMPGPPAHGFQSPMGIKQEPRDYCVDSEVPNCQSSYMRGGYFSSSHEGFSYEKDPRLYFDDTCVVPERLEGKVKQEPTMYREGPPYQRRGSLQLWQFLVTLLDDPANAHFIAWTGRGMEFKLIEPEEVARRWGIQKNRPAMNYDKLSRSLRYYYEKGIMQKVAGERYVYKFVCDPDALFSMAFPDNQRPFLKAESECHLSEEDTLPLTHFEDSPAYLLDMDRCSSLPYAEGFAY
Chain of CRX (O43186 whole entry): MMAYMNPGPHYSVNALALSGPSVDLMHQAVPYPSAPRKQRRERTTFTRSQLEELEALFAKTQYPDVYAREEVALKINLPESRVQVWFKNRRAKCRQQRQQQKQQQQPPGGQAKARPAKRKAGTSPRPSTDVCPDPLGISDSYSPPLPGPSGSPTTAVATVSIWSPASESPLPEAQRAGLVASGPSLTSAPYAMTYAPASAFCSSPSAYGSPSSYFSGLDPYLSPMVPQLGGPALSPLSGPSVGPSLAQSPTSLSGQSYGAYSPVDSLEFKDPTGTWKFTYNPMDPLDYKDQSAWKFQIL

CTCGGC
binding signal (FEV): 1.29 fold enrichment (6-mer frequency, TF over GST control) | binding signal (ETV5): 1.41 fold enrichment (6-mer frequency, TF over GST control) | binding signal (HSF1): 1.31 fold enrichment (6-mer frequency, TF over GST control) | binding signal (SPIC): 1.26 fold enrichment (6-mer frequency, TF over GST control) | binding signal (ELF4): 1.56 fold enrichment (6-mer frequency, TF over GST control) | binding signal (ELK4): 1.39 fold enrichment (6-mer frequency, TF over GST control) | binding signal (ETV2): 1.34 fold enrichment (6-mer frequency, TF over GST control) | binding signal (ELF3): 1.52 fold enrichment (6-mer frequency, TF over GST control) | binding signal (CRX): 1.13 fold enrichment (6-mer frequency, TF over GST control) | binding signal (ETV1): 1.54 fold enrichment (6-mer frequency, TF over GST control) | binding signal (ERF): 1.34 fold enrichment (6-mer frequency, TF over GST control) | binding signal (ETV3L): 1.26 fold enrichment (6-mer frequency, TF over GST control) | binding signal (ETS2): 1.31 fold enrichment (6-mer frequency, TF over GST control) | binding signal (SPDEF): 1.22 fold enrichment (6-mer frequency, TF over GST control) | binding signal (ETV7): 1.34 fold enrichment (6-mer frequency, TF over GST control) | binding signal (ELF5): 1.34 fold enrichment (6-mer frequency, TF over GST control) | binding signal (ETV3): 1.36 fold enrichment (6-mer frequency, TF over GST control) | binding signal (ETV6): 1.37 fold enrichment (6-mer frequency, TF over GST control)
